Among all 37,000 compounds or so, about 2,800 (7.6%) were called active. Roughly 1% stayed inconclusive and do not appear here. This is one part of a sample in which actives are shown more often than they occur. A number with no mark means an inactive call. No stated cut-off is given here; in the data, active means inhibition above about 80%; inconclusive means no clear call, values can overlap the other calls; inactive means below that.
Assay: NOMO-1 AML cell viability reduction, primary screen, STK33 inhibitor project, CellTiter-Glo luminescence (AID 2330)
Conditions: NOMO-1 AML viability, 72 h, active compounds read high, concentration not given here

| SMILES | inhibition |
| --- | --- |
| CCCCCCCCCCCCCC(=O)O[C@@H]1[C@@H](C)[C@@]2(O)[C@@H](C=C(CO)C[C@]3(O)C(=O)C(C)=C[C@@H]23)[C@@H]2C(C)(C)[C@]12OC(C)=O | 98.2% (active) |
| Cc1cc(OCc2cc(C(=O)O)oc2C)c2c3c(c(=O)oc2c1)CCCC3 | 0.325% |
| O=C(Nc1ccc2c(C(F)(F)F)cc(=O)oc2c1)c1nc2ncccn2n1 | 7.98% |
| c1ccc2c(c1)[I+]c1ccccc1-2 | 141% (active) |
| COc1ccccc1N1C(=O)NC(=O)C(CCc2ccncc2)(Cc2cccc3ccccc23)C1=O (stereo not given) | 32.3% |
| C[C@H]1O[C@@H](O[C@H]2CC[C@]3(CO)C4CC[C@]5(C)[C@@H](C6=CC(=O)OC6)CC[C@]5(O)[C@@H]4CC[C@H]3C2)[C@H](O)[C@H](O)[C@@H]1O[C@@H]1O[C@H](CO)[C@@H](O)[C@H](O)[C@H]1O (stereo not given in full) | 119% (active) |
| COC1=CC23CCN(C)[C@H](Cc4cc(OC)c(OC)cc42)C3=CC1=O | 24.6% |
| Cc1ncsc1CCCl | 11.2% |
| CC(C)Nc1nc(Cl)nc(NC(C)C)n1 | 8.29% |
| COc1ccc(CNCc2nc3ccccc3c(=O)n2-c2ccc(F)cc2)cc1 | 23.8% |
| CCCN(C/C=C/I)C1CCc2ccc(O)cc2C1 (stereo not given) | 31.2% |
| CCCCn1c(C)c(C(C)=O)c2c(OCC(=O)O)c(Cl)c(Cl)c(Cl)c21 | -7.33% |
| C=CC(C)(C)c1cc2cc3c(cc2oc1=O)O[C@H](C(C)(C)O)C3 | 45.2% |
| COc1c(C(C)C)cc2c(c1O)[C@@]1(C(=O)O)CCCC(C)(C)C1CC2 (stereo not given in full) | 16% |
| CC(C)c1ccc2c(c1O)CC[C@H]1C3=C(CC[C@]21C)C(=O)OC3 | 24.4% |
| COC1=C[C@@H]2[C@@H]3Cc4ccc(OC)c(O)c4[C@]2(CCN3C)CC1=O | -7.75% |
| C[C@H]1CCC/C=C/C2C[C@H](O)C[C@H]2[C@H](O)/C=C\C(=O)O1 (stereo not given in full) | 122% (active) |
| COc1ccc2[nH]cc(CCNCc3ccc(Br)cc3)c2c1 | 48.6% |
| CCCCC/C=C\C/C=C\C/C=C\C/C=C\CCCCCC(=O)NCCO | 10.8% |
| O=C(c1ccccc1)C12CN3CN(CN(C3)C1)C2 | -14.9% |
